In publication PMC7862700, “An all-to-all approach to the identification of sequence-specific readers for epigenetic DNA modifications on cytosine”:

Legend:
Experiment in all cases: DAPPL (digital affinity profiling via proximity ligation, sequencing); 10 mM Tris-HCl pH 7.5, 50 mM NaCl, 1 mM DTT, 4% glycerol, room temperature, 30 min; GST-TFs on glutathione beads, 16-mer random dsDNA library, 0.1% formaldehyde crosslink after washing; high values mean tight binding
[1] = biological target: T1, FEV (Homo sapiens, UniProt Q99581 1-238); conditions: protein: recombinant; tags: N-terminal GST; dsDNA, one strand shown
T1 sequence: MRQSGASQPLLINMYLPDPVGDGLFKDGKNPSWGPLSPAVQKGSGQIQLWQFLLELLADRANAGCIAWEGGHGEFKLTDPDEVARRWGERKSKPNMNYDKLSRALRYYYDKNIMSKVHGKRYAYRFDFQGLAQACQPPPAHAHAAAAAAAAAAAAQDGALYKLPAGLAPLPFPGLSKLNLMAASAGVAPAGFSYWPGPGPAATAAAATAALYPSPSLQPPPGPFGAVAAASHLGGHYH
In short: (§1)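 Human transcription factors fused to GST were expressed in yeast, captured on glutathione beads, given DNA barcodes and pooled with a GST-only negative control. Pools were incubated with 200 nmole of a 16-mer random double-stranded DNA library in Tris/NaCl/DTT/glycerol buffer at room temperature for 30 min. They were then washed, crosslinked with 0.1% formaldehyde, proximity-ligated (BsaI/T4 ligase, 1 h, 37 °C), PCR-amplified and sequenced on an Illumina NextSeq500. Binding signal is each 6-mer's read frequency for a factor divided by its frequency for the GST control.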

[2] = biological target: ETV5 (Homo sapiens, UniProt P41161 1-510); conditions: protein: recombinant; tags: N-terminal GST; dsDNA, one strand shown
In short: as §1

[3] = biological target: HSF1 (Homo sapiens, UniProt Q00613 1-529); conditions: protein: recombinant; tags: N-terminal GST; chain copies: 3; dsDNA, one strand shown
In short: as §1

[4] = biological target: T2, SPIC (Homo sapiens, UniProt Q8N5J4 1-248); conditions: protein: recombinant; tags: N-terminal GST; dsDNA, one strand shown
T2 sequence: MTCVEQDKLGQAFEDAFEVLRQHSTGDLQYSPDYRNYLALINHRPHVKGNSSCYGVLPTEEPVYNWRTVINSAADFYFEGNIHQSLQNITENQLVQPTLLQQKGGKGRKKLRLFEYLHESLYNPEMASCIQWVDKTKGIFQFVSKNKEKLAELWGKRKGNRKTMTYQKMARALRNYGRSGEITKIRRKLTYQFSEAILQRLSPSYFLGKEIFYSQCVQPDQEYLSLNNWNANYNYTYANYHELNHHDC
In short: as §1

[5] = biological target: ELF4 (Homo sapiens, UniProt Q99607 1-663); conditions: protein: recombinant; tags: N-terminal GST; dsDNA, one strand shown
In short: as §1

[6] = biological target: T3, ELK4 (Homo sapiens, UniProt P28324-2 1-405); conditions: protein: recombinant; tags: N-terminal GST; dsDNA, one strand shown
T3 sequence: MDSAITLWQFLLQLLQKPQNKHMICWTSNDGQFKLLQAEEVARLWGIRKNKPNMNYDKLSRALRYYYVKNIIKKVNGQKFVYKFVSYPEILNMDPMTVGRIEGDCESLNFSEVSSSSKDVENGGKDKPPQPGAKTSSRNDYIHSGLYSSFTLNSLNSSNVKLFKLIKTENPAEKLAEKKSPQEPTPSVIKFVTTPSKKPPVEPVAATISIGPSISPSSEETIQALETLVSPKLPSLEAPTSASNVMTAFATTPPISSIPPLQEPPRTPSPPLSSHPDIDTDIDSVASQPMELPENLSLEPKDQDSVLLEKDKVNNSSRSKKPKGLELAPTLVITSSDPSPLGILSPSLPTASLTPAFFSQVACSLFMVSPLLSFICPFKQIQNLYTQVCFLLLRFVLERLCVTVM
In short: as §1

[7] = biological target: T4, ETV2 (Homo sapiens, UniProt O00321 1-342); conditions: protein: recombinant; tags: N-terminal GST; dsDNA, one strand shown
T4 sequence: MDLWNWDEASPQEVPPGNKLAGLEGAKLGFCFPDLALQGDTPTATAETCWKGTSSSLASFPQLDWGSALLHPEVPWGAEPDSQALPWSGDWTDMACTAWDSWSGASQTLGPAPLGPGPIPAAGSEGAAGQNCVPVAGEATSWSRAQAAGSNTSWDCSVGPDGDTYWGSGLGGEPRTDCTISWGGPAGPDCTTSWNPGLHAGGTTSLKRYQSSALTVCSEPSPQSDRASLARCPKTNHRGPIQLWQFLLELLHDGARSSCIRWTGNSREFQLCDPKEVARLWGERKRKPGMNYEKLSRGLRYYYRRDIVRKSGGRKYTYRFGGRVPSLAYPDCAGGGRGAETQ
In short: as §1

[8] = biological target: T5, ELF3 (Homo sapiens, UniProt P78545 1-371); conditions: protein: recombinant; tags: N-terminal GST; dsDNA, one strand shown
T5 sequence: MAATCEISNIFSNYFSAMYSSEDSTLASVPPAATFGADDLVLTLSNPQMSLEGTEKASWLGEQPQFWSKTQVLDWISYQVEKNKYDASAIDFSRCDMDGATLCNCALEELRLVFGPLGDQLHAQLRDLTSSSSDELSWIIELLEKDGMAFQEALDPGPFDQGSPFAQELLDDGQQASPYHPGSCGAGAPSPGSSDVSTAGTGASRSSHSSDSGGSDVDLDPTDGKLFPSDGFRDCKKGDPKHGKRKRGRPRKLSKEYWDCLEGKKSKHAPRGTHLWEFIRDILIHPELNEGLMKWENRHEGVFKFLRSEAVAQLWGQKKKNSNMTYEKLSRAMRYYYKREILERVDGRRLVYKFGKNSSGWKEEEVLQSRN
In short: as §1

[9] = biological target: CRX (Homo sapiens, UniProt O43186 1-299); conditions: protein: recombinant; tags: N-terminal GST; dsDNA, one strand shown
In short: as §1

[10] = biological target: ETV1 (Homo sapiens, UniProt P50549 1-477); conditions: protein: recombinant; tags: N-terminal GST; dsDNA, one strand shown
In short: as §1

[11] = biological target: T6, ERF (Homo sapiens, UniProt P50548 1-548); conditions: protein: recombinant; tags: N-terminal GST; dsDNA, one strand shown
T6 sequence: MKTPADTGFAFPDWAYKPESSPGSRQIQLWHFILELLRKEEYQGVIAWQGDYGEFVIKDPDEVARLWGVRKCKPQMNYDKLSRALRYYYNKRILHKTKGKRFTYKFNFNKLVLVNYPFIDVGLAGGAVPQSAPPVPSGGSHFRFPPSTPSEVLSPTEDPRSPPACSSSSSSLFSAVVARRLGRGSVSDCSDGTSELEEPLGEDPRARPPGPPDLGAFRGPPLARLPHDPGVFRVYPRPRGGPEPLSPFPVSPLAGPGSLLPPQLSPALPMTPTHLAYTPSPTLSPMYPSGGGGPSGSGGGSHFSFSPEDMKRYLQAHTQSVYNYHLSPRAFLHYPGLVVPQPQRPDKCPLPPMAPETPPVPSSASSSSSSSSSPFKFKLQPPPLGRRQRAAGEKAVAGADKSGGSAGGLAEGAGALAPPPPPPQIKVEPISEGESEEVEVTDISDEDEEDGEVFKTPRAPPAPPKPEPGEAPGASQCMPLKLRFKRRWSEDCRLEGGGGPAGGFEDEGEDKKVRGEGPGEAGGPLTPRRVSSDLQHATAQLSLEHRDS
In short: as §1

[12] = biological target: T7, ETV3L (Homo sapiens, UniProt Q6ZN32 1-361); conditions: protein: recombinant; tags: N-terminal GST; dsDNA, one strand shown
T7 sequence: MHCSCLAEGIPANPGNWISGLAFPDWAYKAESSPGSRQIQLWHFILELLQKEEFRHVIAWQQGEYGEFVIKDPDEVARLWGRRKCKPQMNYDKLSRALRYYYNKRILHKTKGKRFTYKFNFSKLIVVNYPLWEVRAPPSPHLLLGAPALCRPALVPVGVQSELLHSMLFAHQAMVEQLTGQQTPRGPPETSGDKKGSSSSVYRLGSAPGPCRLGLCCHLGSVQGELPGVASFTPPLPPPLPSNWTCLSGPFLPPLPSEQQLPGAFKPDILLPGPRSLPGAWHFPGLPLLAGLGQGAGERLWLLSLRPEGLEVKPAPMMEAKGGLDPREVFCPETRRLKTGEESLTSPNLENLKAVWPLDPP
In short: as §1

[13] = biological target: T8, ETS2 (Homo sapiens, UniProt P15036 1-469); conditions: protein: recombinant; tags: N-terminal GST; dsDNA, one strand shown
T8 sequence: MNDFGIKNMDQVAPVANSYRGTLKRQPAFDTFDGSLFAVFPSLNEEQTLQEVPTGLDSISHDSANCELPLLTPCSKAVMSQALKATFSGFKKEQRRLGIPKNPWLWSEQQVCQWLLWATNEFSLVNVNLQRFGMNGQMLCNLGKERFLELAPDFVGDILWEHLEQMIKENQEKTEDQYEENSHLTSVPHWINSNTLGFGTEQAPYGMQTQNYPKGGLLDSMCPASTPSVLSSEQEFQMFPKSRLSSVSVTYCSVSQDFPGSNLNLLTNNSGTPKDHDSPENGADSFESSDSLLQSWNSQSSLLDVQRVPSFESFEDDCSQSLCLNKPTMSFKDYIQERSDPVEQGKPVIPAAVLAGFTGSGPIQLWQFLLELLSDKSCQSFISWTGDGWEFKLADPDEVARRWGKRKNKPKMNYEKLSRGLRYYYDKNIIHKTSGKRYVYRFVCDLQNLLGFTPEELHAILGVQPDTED
In short: as §1

[14] = biological target: T9, SPDEF (Homo sapiens, UniProt O95238 1-335); conditions: protein: recombinant; tags: N-terminal GST; dsDNA, one strand shown
T9 sequence: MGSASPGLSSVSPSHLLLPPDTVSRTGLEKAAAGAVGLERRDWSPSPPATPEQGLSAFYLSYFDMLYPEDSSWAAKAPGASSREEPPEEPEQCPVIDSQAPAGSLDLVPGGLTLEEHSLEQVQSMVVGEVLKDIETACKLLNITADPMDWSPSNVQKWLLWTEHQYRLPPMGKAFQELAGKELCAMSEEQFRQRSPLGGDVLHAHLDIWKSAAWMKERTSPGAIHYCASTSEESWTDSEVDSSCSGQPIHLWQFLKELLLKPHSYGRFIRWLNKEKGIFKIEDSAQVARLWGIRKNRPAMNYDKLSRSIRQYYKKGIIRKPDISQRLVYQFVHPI
In short: as §1

[15] = biological target: T10, ETV7 (Homo sapiens, UniProt Q9Y603 1-341); conditions: protein: recombinant; tags: N-terminal GST; dsDNA, one strand shown
T10 sequence: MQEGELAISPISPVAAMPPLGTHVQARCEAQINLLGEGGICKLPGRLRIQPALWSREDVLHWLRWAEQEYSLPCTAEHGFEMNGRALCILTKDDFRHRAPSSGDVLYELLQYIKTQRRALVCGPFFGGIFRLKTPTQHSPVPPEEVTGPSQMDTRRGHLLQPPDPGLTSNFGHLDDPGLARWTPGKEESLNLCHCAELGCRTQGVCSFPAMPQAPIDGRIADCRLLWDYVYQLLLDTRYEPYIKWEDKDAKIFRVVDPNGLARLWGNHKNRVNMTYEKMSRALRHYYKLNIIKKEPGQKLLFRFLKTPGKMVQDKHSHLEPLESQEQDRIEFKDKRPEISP
In short: as §1

[16] = biological target: T11, ELF5 (Homo sapiens, UniProt Q9UKW6-2 1-255); conditions: protein: recombinant; tags: N-terminal GST; dsDNA, one strand shown
T11 sequence: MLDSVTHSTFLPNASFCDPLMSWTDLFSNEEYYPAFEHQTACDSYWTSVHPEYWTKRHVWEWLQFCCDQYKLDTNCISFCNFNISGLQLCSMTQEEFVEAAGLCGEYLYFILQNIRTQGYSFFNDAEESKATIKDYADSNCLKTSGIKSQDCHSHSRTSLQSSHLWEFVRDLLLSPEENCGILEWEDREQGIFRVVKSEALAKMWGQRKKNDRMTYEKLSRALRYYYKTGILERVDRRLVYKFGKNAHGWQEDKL
In short: as §1

[17] = biological target: T12, ETV3 (Homo sapiens, UniProt P41162-2 1-143); conditions: protein: recombinant; tags: N-terminal GST; dsDNA, one strand shown
T12 sequence: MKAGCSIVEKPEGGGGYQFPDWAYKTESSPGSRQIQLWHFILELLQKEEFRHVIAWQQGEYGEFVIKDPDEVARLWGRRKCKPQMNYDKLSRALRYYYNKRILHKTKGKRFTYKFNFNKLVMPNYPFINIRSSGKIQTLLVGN
In short: as §1

[18] = biological target: ETV6 (Homo sapiens, UniProt P41212 1-452); conditions: protein: recombinant; tags: N-terminal GST; dsDNA, one strand shown
In short: as §1

HSF1, sequence (Q00613 whole entry): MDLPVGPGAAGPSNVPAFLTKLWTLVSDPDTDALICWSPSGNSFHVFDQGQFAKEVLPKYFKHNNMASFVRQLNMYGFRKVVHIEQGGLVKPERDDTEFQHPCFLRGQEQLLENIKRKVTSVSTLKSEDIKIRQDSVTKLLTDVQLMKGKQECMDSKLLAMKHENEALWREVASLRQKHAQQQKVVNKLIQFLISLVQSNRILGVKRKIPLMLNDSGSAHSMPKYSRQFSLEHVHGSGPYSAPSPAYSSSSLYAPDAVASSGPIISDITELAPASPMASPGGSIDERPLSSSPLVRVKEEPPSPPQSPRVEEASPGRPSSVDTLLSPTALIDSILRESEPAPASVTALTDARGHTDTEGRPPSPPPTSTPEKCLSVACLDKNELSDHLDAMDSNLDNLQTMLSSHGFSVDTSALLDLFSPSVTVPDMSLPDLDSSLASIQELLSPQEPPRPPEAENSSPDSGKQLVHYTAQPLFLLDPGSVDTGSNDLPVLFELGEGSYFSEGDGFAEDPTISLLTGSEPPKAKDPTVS
ETV5, sequence (P41161 whole entry): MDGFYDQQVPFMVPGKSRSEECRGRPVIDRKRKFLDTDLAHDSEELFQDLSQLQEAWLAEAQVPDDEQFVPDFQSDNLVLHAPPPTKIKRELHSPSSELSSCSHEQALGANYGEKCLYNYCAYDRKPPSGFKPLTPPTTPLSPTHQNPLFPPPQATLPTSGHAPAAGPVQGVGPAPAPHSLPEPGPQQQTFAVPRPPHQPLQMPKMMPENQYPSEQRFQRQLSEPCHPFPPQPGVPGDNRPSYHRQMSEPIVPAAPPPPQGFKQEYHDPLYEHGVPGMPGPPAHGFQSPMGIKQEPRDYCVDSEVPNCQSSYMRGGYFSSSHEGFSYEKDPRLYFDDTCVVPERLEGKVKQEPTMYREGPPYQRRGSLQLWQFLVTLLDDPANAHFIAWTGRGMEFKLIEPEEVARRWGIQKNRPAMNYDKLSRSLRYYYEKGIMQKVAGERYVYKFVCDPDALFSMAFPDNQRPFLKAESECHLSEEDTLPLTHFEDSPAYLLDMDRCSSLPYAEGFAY
ELF4, sequence (Q99607 whole entry): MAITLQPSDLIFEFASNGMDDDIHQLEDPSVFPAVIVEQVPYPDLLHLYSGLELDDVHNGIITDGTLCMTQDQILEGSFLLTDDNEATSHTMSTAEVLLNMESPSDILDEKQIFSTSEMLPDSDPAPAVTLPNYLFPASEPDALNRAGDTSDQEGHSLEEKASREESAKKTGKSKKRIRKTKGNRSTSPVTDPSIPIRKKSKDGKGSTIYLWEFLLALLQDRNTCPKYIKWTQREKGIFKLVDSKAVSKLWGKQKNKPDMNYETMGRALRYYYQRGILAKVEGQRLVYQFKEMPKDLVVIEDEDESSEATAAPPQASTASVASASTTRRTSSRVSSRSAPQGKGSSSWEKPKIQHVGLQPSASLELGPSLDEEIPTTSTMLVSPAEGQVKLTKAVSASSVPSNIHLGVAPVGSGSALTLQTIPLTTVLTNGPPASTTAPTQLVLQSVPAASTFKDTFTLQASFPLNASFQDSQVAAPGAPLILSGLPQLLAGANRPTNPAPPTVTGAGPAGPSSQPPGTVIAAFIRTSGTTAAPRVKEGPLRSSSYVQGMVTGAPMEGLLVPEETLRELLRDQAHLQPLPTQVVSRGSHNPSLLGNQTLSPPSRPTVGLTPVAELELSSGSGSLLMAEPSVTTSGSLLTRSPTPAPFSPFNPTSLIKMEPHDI
CRX, sequence (O43186 whole entry): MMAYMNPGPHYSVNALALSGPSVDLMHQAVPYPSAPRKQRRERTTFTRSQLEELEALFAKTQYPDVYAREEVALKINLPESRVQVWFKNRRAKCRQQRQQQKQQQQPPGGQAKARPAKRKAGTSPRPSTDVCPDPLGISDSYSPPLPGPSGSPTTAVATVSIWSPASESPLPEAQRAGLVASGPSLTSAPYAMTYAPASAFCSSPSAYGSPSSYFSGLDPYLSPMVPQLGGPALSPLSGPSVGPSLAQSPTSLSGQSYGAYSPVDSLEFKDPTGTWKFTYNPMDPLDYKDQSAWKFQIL
ETV6, sequence (P41212 whole entry): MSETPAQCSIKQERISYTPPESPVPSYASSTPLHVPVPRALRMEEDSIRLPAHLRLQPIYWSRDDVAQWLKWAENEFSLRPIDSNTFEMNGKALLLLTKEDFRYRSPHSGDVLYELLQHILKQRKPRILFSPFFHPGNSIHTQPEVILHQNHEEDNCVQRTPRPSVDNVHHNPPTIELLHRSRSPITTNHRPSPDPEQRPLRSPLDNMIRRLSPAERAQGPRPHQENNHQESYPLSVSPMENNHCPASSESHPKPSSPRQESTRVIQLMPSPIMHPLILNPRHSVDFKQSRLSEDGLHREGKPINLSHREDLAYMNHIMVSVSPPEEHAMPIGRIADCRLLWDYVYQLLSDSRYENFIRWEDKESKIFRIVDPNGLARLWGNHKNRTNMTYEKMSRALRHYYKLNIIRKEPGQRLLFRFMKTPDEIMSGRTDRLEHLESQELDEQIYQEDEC
ETV1, sequence (P50549 whole entry): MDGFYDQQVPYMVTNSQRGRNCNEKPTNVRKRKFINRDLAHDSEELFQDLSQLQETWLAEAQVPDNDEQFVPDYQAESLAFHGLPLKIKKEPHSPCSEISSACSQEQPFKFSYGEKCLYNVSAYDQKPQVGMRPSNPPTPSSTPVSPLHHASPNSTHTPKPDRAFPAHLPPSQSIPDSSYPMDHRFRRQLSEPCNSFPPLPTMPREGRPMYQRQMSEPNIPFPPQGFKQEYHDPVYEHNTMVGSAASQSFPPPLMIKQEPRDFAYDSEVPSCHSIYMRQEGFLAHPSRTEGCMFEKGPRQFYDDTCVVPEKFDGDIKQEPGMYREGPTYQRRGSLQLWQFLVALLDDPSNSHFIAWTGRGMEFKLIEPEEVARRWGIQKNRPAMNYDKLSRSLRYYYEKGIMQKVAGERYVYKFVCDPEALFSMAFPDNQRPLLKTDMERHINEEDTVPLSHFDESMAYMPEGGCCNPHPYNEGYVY

ATGCGC was tested, and the binding signal [1] was 1.17 fold enrichment (6-mer frequency, TF over GST control), the binding signal [2] was 1.07 fold enrichment (6-mer frequency, TF over GST control) and the binding signal [3] was 1.27 fold enrichment (6-mer frequency, TF over GST control). For the same sequence, the binding signal [4] was 1.13 fold enrichment (6-mer frequency, TF over GST control), the binding signal [5] was 1.22 fold enrichment (6-mer frequency, TF over GST control) and the binding signal [6] was 1.28 fold enrichment (6-mer frequency, TF over GST control). For the same sequence, the binding signal [7] was 1.1 fold enrichment (6-mer frequency, TF over GST control), the binding signal [8] was 1.1 fold enrichment (6-mer frequency, TF over GST control) and the binding signal [9] was 1.14 fold enrichment (6-mer frequency, TF over GST control). For the same sequence, the binding signal [10] was 1.16 fold enrichment (6-mer frequency, TF over GST control), the binding signal [11] was 1.24 fold enrichment (6-mer frequency, TF over GST control) and the binding signal [12] was 1.22 fold enrichment (6-mer frequency, TF over GST control). For the same sequence, the binding signal [13] was 1.19 fold enrichment (6-mer frequency, TF over GST control), the binding signal [14] was 1.1 fold enrichment (6-mer frequency, TF over GST control) and the binding signal [15] was 1.22 fold enrichment (6-mer frequency, TF over GST control). For the same sequence, the binding signal [16] was 1.14 fold enrichment (6-mer frequency, TF over GST control), the binding signal [17] was 1.17 fold enrichment (6-mer frequency, TF over GST control) and the binding signal [18] was 1.22 fold enrichment (6-mer frequency, TF over GST control).
